Measured values taken from PubChem BioAssay (NCI).
“And” between values parts separate entries of the source, which are not always exact repeats. Equal values may be shown once. The panel holds about 83,000 compounds, 20% with a hit somewhere; the sample as a whole holds those more often.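 How to read the values: 0–100, growth inhibition (40 = 60% inhibited); 0, no net growth; -100 to 0, cell death (-40 = 40% of starting cells died; -100 = all dead).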 The source made the active and inactive calls. How the source made its calls: active means growth percent below 10; inactive means the rest.

What was measured:
Test in all cases: NCI-60 one-dose screen, 48 h (100 = growth as untreated, 0 = no growth, -100 = all killed)
Conditions in all cases: 10 µM unless noted
[1] = test system: T-47D breast
[2] = test system: BT-549 breast
[3] = test system: MDA-MB-435 melanoma
[4] = test system: SW-620 colon
[5] = test system: MCF7 breast
[6] = test system: HCT-116 colon
[7] = test system: HCC-2998 colon
[8] = test system: KM12 colon

SMILES	growth [1]	growth [2]	growth [3]	growth [4]	growth [5]	growth [6]	growth [7]	growth [8]
CN1CCN(Cc2occc(=O)c2O)CCN(C)CCN(Cc2occc(=O)c2O)CC1	93.8% (inactive) and 77.4% (inactive)	97.1% (inactive) and 84% (inactive)	108% (inactive) and 47.3% (inactive)	113% (inactive) and 15.6% (inactive)	91.6% (inactive) and 24.9% (inactive)	100% (inactive) and 10.6% (inactive)	112% (inactive) and 47.5% (inactive)	109% (inactive) and 28.9% (inactive)
O=[N+]([O-])c1ccc(N/N=C\c2cc(Br)ccc2O)nc1	16% (inactive) and 33% (inactive)	25.6% (inactive)	29.3% (inactive) and 25.2% (inactive)	27.3% (inactive) and 34.3% (inactive)	13.4% (inactive) and 13.6% (inactive)	10.1% (inactive) and 15.2% (inactive)	23.2% (inactive) and 23% (inactive)	32.5% (inactive) and 24% (inactive)
CO/N=C/C=C\C(=O)N/C=C/C[C@H]1/C=C/[C@H](O)/C=C\C=C\c2cccc(O)c2C(=O)O1	16.4% (inactive) and 17.4% (inactive)	31.6% (inactive) and 46.9% (inactive)	6.42% (active) and -15.8% (active)	17.5% (inactive) and 8.83% (active)	35.6% (inactive) and 26.1% (inactive)	21.3% (inactive) and 14.9% (inactive)	59.3% (inactive) and 29.1% (inactive)	34.3% (inactive) and 20.8% (inactive)
COc1cc2c(Nc3ccc(Cl)c(Cl)c3F)ncnc2cc1OCC1C[C@@H]2CN(C)C[C@@H]2C1 (stereo partly specified)	-74.6% (active) and -6.7% (active)	-87.2% (active) and 36.9% (inactive)	-95.8% (active) and -38% (active)	-76.6% (active) and 6.96% (active)	-71.9% (active) and 13.4% (inactive)	-85.4% (active) and 7.79% (active)	-87.7% (active) and 22.2% (inactive)	-88.5% (active) and 39.9% (inactive)
O=C(/C=C/c1ccccn1)c1ccccc1O	68.7% (inactive) and 66% (inactive)	112% (inactive)	58.2% (inactive) and 75.2% (inactive)	46.1% (inactive) and 73.8% (inactive)	37.9% (inactive) and 37.4% (inactive)	44.6% (inactive)	9.46% (active) and 97.3% (inactive)	40.4% (inactive) and 48.2% (inactive)
CNc1cc(-c2cccc(OC(F)(F)F)c2)nc2ccc(N3CCCC3)cc12	-40.3% (active) and -55% (active) and -40.4% (active)	-81.3% (active) and 74.1% (inactive) and 76.4% (inactive)	35.8% (inactive) and -86.4% (active) and -70.6% (active)	5.95% (active) and -18.2% (active) and 0.371% (active)	3.84% (active) and -19.7% (active) and 0.755% (active)	-76% (active) and -90.3% (active) and -76.6% (active)	25.9% (inactive) and -53.7% (active) and -32.7% (active)	12.5% (inactive) and -3.68% (active) and 1.48% (active)
O=C(Nc1ccc(Br)cc1)c1cc(Br)ccc1O	14.7% (inactive) and -7.33% (active)	-16.1% (active) and -40.7% (active)	-1.59% (active) and -13.4% (active)	12.4% (inactive) and 4.33% (active)	5.04% (active) and 4.44% (active)	0.123% (active) and 0.553% (active)	24.4% (inactive) and -42.1% (active)	4.3% (active) and -15.4% (active)
CCN(CC)CCc1nc(-c2ccccc2)no1	55.8% (inactive) and 81.1% (inactive)	55.2% (inactive) and 103% (inactive)	90.1% (inactive) and 99.3% (inactive)	73.3% (inactive) and 114% (inactive)	58.5% (inactive) and 96% (inactive)	85.5% (inactive) and 103% (inactive)	113% (inactive) and 111% (inactive)	85% (inactive) and 111% (inactive)
COc1cc2nc(N3CCN(C(=O)C4COc5ccccc5O4)CC3)nc(N)c2cc1OC (stereo unspecified)	91.2% (inactive) and 93.6% (inactive) and 96% (inactive)	86.9% (inactive) and 96.6% (inactive) and 105% (inactive)	96.5% (inactive) and 90.2% (inactive) and 92.2% (inactive)	92% (inactive) and 97.7% (inactive) and 109% (inactive)	91.7% (inactive) and 95.2% (inactive) and 101% (inactive)	105% (inactive) and 79.8% (inactive) and 104% (inactive)	102% (inactive) and 105% (inactive) and 108% (inactive)	103% (inactive) and 99.6% (inactive) and 102% (inactive)
CC1=C(/C=C/C(C)=C/C=C/C(C)=C/C(=O)Nc2ccc(O)cc2)C(C)(C)CCC1	5.78% (active)	21.9% (inactive)	31.7% (inactive)	67.2% (inactive)	8.82% (active)	55.3% (inactive)	51% (inactive)	34.2% (inactive)
CCC(O)c1ccccc1 (stereo unspecified)	106% (inactive) and 102% (inactive)	133% (inactive)	89.8% (inactive) and 107% (inactive)	109% (inactive) and 104% (inactive)	103% (inactive) and 95.6% (inactive)	86.7% (inactive) and 108% (inactive)	-87.7% (active)	116% (inactive) and 108% (inactive)
CC(C)Cc1ccc(C(C)C(=O)NCc2ccc(Cn3c(=O)sn(CCCCl)c3=O)cc2)cc1 (stereo unspecified)	57% (inactive) and -46.4% (active)	92.3% (inactive) and -67.8% (active)	101% (inactive) and -83.6% (active)	87.3% (inactive) and -72.3% (active)	57.3% (inactive) and -31.3% (active)	92.4% (inactive) and -65.6% (active)	95.7% (inactive) and -44.7% (active)	95% (inactive) and 4.78% (active)
Cc1ccc(-c2noc(C)n2)cc1	104% (inactive)	98.6% (inactive)	99% (inactive)	108% (inactive)	95.6% (inactive)	101% (inactive)	103% (inactive)	116% (inactive)
COc1ccc(Cn2c(NCCN=C(N)N)nc(=O)n(Cc3ccc(F)cc3)c2=O)cc1	91.4% (inactive) and 87.7% (inactive)	86.9% (inactive) and 70.2% (inactive)	100% (inactive) and 109% (inactive)	101% (inactive) and 95.1% (inactive)	93.3% (inactive) and 93% (inactive)	88.7% (inactive) and 98.3% (inactive)	104% (inactive) and 102% (inactive)	114% (inactive) and 106% (inactive)
CCCCCn1sc(=O)n(Cc2ccc(CNC(=O)C(C)c3ccc(CC(C)C)cc3)cc2)c1=O (stereo unspecified)	86.4% (inactive) and -44.8% (active)	99.1% (inactive) and -82.4% (active)	98.1% (inactive) and -61.5% (active)	87.6% (inactive) and -73.1% (active)	93.2% (inactive) and -43.1% (active)	103% (inactive) and -82.6% (active)	105% (inactive) and -64.3% (active)	88.7% (inactive) and -14.3% (active)
COc1ccc(/C(C#N)=C/c2ccccn2)cc1	88.7% (inactive) and 115% (inactive)	103% (inactive)	97% (inactive) and 106% (inactive)	112% (inactive) and 130% (inactive)	104% (inactive) and 102% (inactive)	96.3% (inactive) and 104% (inactive)	97.7% (inactive) and 103% (inactive)	101% (inactive) and 102% (inactive)
Cc1cc(C)c(N)c(Br)c1	98.1% (inactive) and 87.3% (inactive)	108% (inactive) and 88.8% (inactive)	114% (inactive) and 104% (inactive)	111% (inactive) and 104% (inactive)	103% (inactive)	110% (inactive) and 95.8% (inactive)	112% (inactive)	106% (inactive) and 102% (inactive)
